Data as given in PubChem BioAssay (EPA / NIEHS).
Where “and” joins values, the source holds several entries; their conditions need not be identical. Equal values may be shown once. Results filed as inconclusive are left out. Calls of active or inactive are those of the source. Rule for the calls, unless noted: active = hit-call score of the fitted dose curve at least 0.9, where 1 is the maximum; inconclusive = response in the unintended direction; inactive = score below 0.9.

Columns and labels:
[1] = TOX21_p53_BLA_p2_viability: Viability Assessment in the Tox21 HCT-116 p53 Agonism Beta-lactamase Assay, Phase 2 (AID 2283591);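 note: compound exposure lasted 16 h at 37 °C; actives lower the ATP signal meaning cytotoxicity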
How it was run: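 HCT-116 p53-bla cells (4000/well) rested 5 h at 37C, then received compounds in DMSO (217-fold dilution) for 16 h at 37C, 5% CO2. After the CCF4 read, CellTiter-Glo was added; ATP luminescence was read after 30 min at room temperature.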

[2] = biological target: Cellular tumor antigen p53 (Homo sapiens) (UniProt P04637); assay: TOX21_p53_BLA_p2_ratio: Tox21 HCT-116 p53 Agonism Beta-lactamase Assay, Ratio, Phase 2 (AID 2283592)
Chain of Cellular tumor antigen p53 (Homo sapiens) (P04637 whole entry, looked up): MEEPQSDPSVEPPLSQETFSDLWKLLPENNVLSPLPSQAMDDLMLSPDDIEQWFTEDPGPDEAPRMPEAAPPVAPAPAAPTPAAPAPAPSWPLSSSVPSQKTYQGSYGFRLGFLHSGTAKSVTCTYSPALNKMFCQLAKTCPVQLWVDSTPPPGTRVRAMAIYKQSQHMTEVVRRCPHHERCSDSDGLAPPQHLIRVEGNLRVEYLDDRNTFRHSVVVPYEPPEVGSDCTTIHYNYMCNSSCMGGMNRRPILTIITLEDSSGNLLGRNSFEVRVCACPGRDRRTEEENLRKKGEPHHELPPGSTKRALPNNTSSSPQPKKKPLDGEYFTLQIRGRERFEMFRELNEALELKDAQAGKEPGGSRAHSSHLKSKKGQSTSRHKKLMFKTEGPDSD
How it was run: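 HCT-116 cells with p53-responsive beta-lactamase reporter, 4000 cells/well, preincubated 5 h, then compound in DMSO (217-fold dilution) for 16 h at 37C. CCF4-AM substrate 2 h at room temperature; 460/530 nm emission ratio fitted upward versus DMSO.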

[3] = TOX21_p53_BLA_p3_viability: Viability Assessment in the Tox21 HCT-116 p53 Agonism Beta-lactamase Assay, Phase 3 (AID 2283593);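 note: cells exposed to compound for 16 h before reading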
How it was run: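 HCT-116 cells (4000/well) rested 5 h at 37C, then got DMSO compounds by pin tool (217-fold dilution) for 16 h at 37C, 5% CO2. After the bla read, CellTiter-Glo was added and luminescence read at 30 min, room temperature.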

[4] = biological target: Cellular tumor antigen p53 (Homo sapiens) (UniProt P04637); assay: TOX21_p53_BLA_p3_ratio: Tox21 HCT-116 p53 Agonism Beta-lactamase Assay, Ratio, Phase 3 (AID 2283596)
How it was run: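 HCT116 p53-bla cells (4000/well) given compound in DMSO (217-fold dilution) after 5 h, incubated 16 h at 37C. CCF4-AM substrate 2 h at room temperature; 460/530 nm emission ratio, gain fitted against DMSO.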

[5] = TOX21_p53_BLA_p4_viability: Viability Assessment in the Tox21 HCT-116 p53 Agonism Beta-lactamase Assay, Phase 4 (AID 2283597);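 note: hits lower the luminescence signal meaning cytotoxicity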
How it was run: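 HCT-116 p53-bla cells, 4000/well, dosed after 5 h attachment and incubated 16 h at 37 °C, 5% CO2. Viability from CellTiter-Glo ATP luminescence after 30 min at room temperature, taken after the beta-lactamase read; loss of signal indicates cytotoxicity.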

[6] = biological target: Cellular tumor antigen p53 (Homo sapiens) (UniProt P04637); assay: TOX21_p53_BLA_p5_ratio: Tox21 HCT-116 p53 Agonism Beta-lactamase Assay, Ratio, Phase 5 (AID 2283599)
How it was run: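 HCT-116 cells carrying a p53-inducible beta-lactamase reporter were seeded at 4000 cells/well and dosed after 5 h with compound in DMSO (217-fold dilution). After 16 h at 37C, CCF4-AM substrate was added for 2 h, and the 460/530 nm emission ratio was scored as gain-of-signal versus DMSO.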

[7] = TOX21_p53_BLA_p5_viability: Viability Assessment in the Tox21 HCT-116 p53 Agonism Beta-lactamase Assay, Phase 5 (AID 2283600)
How it was run: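 HCT-116 p53 beta-lactamase reporter cells, 4000/well, were exposed to compound (pin transfer, 217-fold dilution) for 16 hours at 37C. Cellular ATP was read by CellTiter-Glo luminescence after 30 min at room temperature.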

[8] = biological target: Cellular tumor antigen p53 (Homo sapiens) (UniProt P04637); assay: TOX21_p53_BLA_p4_ratio: Tox21 HCT-116 p53 Agonism Beta-lactamase Assay, Ratio, Phase 4 (AID 2283601)
How it was run: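 HCT116 cells carrying an inducible beta-lactamase reporter were plated at 4000 cells/well, rested 5 h, then exposed to compounds in DMSO (217-fold dilution) for 16 h at 37C. CCF4-AM substrate was loaded 2 h at room temperature; 460/530 nm emission ratio scored gain-of-signal versus DMSO.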

[9] = biological target: Thyroid hormone receptor alpha (Rattus norvegicus) + Thyroid hormone receptor beta (Rattus norvegicus) (UniProt P18113+P63059); assay: TOX21_TR_LUC_GH3_Antagonist_Followup: Tox21 GH3 Thyroid Hormone Receptor Antagonism Luciferase Follow-Up Assay (AID 2283942)
How it was run: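 Rat pituitary GH3 cells with a TRα/TRβ-driven luciferase reporter, 5 h attachment, then 15 concentrations (92 uM to 5nM final) plus 1.0 nM T3 agonist, 24 h at 37C/5% CO2. ONE-Glo luminescence; signal change fitted against DMSO baseline.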

THRA (gene 7067) = THRA (gene 7067) (UniProt P10827); assay: TOX21_TRA_COA_Antagonist_Followup_ratio: Tox21 Thyroid Hormone Receptor alpha Antagonism through Coactivator Recruitment Follow-Up Assay, Ratio (AID 2283953)
Chain of THRA (gene 7067) (P10827 whole entry, looked up, the tested form may be a part): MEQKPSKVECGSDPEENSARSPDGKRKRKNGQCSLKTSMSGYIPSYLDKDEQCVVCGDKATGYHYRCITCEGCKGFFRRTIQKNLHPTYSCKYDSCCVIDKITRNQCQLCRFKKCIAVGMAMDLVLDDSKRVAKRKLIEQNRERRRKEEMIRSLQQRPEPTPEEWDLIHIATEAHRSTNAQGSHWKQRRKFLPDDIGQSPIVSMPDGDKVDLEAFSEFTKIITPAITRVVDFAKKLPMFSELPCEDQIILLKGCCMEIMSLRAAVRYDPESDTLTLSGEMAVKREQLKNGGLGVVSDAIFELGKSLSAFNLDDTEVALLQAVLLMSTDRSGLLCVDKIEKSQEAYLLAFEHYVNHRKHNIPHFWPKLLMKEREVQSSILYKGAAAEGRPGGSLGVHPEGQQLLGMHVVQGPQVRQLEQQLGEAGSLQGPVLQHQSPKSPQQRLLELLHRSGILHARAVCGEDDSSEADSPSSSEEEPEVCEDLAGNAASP
How it was run: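 520:495 nm emission ratio (excitation 340 nm) reports fluorescein-SRC-2 peptide recruitment to GST-TRα LBD by TR-FRET with Tb anti-GST antibody. Values were normalized to DMSO (0%) and T3 control wells (100%); loss of signal indicated antagonism.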

THRB (gene 7068) [10] = biological target: THRB (gene 7068) (UniProt P10828); assay: TOX21_TRB_BLA_Antagonist_Followup_ratio: Tox21 Thyroid Hormone Receptor beta Antagonism Beta-lactamase (BLA) Follow-Up Assay, Ratio (AID 2283958)
Chain of THRB (gene 7068) (P10828 whole entry, looked up, the tested form may be a part): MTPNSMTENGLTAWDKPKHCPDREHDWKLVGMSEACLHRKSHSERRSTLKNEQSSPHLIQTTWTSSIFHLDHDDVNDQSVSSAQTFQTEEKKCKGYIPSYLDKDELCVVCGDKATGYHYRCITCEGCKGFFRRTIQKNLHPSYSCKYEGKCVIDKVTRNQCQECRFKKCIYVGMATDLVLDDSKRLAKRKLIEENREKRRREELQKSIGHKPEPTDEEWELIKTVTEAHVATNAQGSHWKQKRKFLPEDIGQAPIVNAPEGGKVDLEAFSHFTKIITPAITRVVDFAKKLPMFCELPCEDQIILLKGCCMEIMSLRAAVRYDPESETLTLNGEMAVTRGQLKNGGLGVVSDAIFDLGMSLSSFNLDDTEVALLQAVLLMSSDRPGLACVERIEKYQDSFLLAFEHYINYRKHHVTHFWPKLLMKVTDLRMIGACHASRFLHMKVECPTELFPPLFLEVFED
How it was run: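 HEK293T cells with a GAL4-TRb LBD fusion and UAS-bla reporter, 3,000 cells/well in phenol red-free DMEM with 2% charcoal-stripped FBS. Exposed 18 h at 37C to 11 concentrations in triplicate; CCF4 460:530 nm ratio after 2 h, DMSO-referenced.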

[11] = TOX21_TRB_BLA_Antagonist_Followup_viability: Viability Assessment in the Tox21 Thyroid Hormone Receptor beta Antagonism Beta-lactamase (BLA) Follow-Up Assay (AID 2283961)
How it was run: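 HEK293T cells with GAL4-human TRβ LBD and UAS-bla reporter, 3,000 cells/well in 2% charcoal-stripped FBS medium; 11-point concentrations in triplicate, 18 h at 37C. Viability from ATP by CellTiter-Glo luminescence, 30 min RT, same plates.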

THRB (gene 7068) [12] = biological target: THRB (gene 7068) (UniProt P10828); assay: TOX21_TRB_COA_Antagonist_Followup_ratio: Tox21 Thyroid Hormone Receptor beta Antagonism through Coactivator Recruitment Follow-Up Assay, Ratio (AID 2283967)
How it was run: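 Cell-free TR-FRET coactivator recruitment with GST-tagged TRβ LBD (5.0 nM) and fluorescein-labeled SRC-2 peptide (200 nM) detected by terbium anti-GST antibody (2 nM). The 520:495 nm emission ratio was normalized to DMSO (0%) and T3 (100%).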

[13] = biological target: Retinoic acid receptor RXR-alpha (Homo sapiens) (UniProt P19793); assay: TOX21_TR_RXR_BLA_Antagonist_Followup_ratio: Tox21 Thyroid Hormone Receptor beta Retinoid X Receptor alpha (RXRa) Antagonism Beta-lactamase (BLA) Follow-Up Assay, Ratio (AID 2283972)
Chain of Retinoic acid receptor RXR-alpha (Homo sapiens) (P19793 whole entry, looked up): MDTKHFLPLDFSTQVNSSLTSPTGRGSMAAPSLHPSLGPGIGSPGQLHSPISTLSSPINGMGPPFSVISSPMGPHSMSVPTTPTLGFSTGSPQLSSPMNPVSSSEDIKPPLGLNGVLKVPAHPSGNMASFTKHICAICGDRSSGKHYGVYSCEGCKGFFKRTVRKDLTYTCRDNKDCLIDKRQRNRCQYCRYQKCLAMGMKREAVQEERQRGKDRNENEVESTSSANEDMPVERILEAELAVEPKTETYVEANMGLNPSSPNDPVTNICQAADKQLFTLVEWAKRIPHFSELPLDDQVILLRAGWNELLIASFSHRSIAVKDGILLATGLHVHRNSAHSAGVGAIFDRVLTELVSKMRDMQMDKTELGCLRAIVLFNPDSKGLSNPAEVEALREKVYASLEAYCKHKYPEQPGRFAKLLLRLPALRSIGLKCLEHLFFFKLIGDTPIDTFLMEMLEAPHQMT
How it was run: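 RXRa-UAS-bla HEK293T cells, 2,500/well in phenol red-free DMEM with 2% charcoal-stripped FBS, 5 h attachment, then compounds (11 concentrations, triplicate) for 16 h at 37C; FRET-B/GCCF4-AM substrate 2 h RT; 460:530 nm ratio, loss of signal vs DMSO.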

[14] = CCTE_Harrill_HTTr_Viability_MCF7: CCTE's 6-hour Cell Viability Assessment for the High-Throughput Transcriptomics (HTTr) Platform, in MCF-7 cells cultured in DMEM + 10% fetal bovine serum, Harrill Lab (AID 2284010; active = hit-call score of the fitted dose curve at least 0.9, where 1 is the maximum; inactive = score below 0.9)
How it was run: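 MCF-7 cells in DMEM + 10% FBS, 384-well, exposed 6 h to an eight-point dilution series. Membrane integrity scored by high-content imaging of propidium iodide exclusion; bidirectional fit versus DMSO.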

Measured: AC50

CC1(C)N=C(N)N=C(N)N1c1ccc(Cl)cc1
active: [1] 6.72 µM | [2] 28.2 µM | [3] 13.9 µM | [5] 6.46 µM | [7] 7.84 µM | [11] 32.1 µM
not listed: [14]
inactive: all other assays above

CCCC(=O)O[C@]1(C(=O)CCl)[C@@H](C)C[C@H]2[C@@H]3CCC4=CC(=O)C=C[C@]4(C)[C@@]3(F)C(=O)C[C@@]21C
not listed: [9] | [13] | [14]
inactive: all other assays above

Nc1c2ccccc2nc2ccccc12
active: [2] 2.18 µM and 2.99 µM | [4] 5.09 µM and 6.02 µM | [6] 3.58 µM and 3.94 µM | [8] 2.28 µM and 5.34 µM | [9] 6.25 µM
not listed: THRB (gene 7068) [10] | [14]
inactive: all other assays above

COc1cc2ncnc(Nc3ccc(F)c(Cl)c3)c2cc1OCCCN1CCOCC1
active: [5] 40.7 µM
inactive: [1] | [2] | [3] | [4] | [6] | [7] | [8]

CC(=O)NCCCS(=O)(=O)O
not listed: [9] | THRA (gene 7067) | THRB (gene 7068) [10] | [11] | THRB (gene 7068) [12] | [13]
inactive: all other assays above

CC(C)=CCC1=C(O)c2ccccc2C(=O)C1=O
active: [2] 1.36 µM | [4] 1.27 µM | [6] 1.74 µM | [8] 2.71 µM | THRB (gene 7068) [12] 31.3 µM
not listed: [14]
inactive: all other assays above

CN(C)C(=O)C(CCN1CCC(O)(c2ccc(Cl)cc2)CC1)(c1ccccc1)c1ccccc1
active: [5] 26.6 µM
inactive: [1] | [2] | [3] | [4] | [6] | [7] | [8]
